From PubChem BioAssay
TDP1 inh – inhibitors of human tyrosyl-DNA phosphodiesterase TDP1; 350,000 tested, 0.28% active; Potency, µM (top dose mostly 130 µM), for inactives: at the highest dose activity change, negative = inhibition, hits mostly inhibitors; recombinant TDP1, AlphaScreen DNA substrate cleavage; also: potency is read from the fitted curve at half-maximal effect; % is scaled to controls: 0 for no effect and ±100 for the full control effect; nearly all actives have a fitted effect of over 40% in size
Target sequence (Q9NUW8 whole entry, looked up): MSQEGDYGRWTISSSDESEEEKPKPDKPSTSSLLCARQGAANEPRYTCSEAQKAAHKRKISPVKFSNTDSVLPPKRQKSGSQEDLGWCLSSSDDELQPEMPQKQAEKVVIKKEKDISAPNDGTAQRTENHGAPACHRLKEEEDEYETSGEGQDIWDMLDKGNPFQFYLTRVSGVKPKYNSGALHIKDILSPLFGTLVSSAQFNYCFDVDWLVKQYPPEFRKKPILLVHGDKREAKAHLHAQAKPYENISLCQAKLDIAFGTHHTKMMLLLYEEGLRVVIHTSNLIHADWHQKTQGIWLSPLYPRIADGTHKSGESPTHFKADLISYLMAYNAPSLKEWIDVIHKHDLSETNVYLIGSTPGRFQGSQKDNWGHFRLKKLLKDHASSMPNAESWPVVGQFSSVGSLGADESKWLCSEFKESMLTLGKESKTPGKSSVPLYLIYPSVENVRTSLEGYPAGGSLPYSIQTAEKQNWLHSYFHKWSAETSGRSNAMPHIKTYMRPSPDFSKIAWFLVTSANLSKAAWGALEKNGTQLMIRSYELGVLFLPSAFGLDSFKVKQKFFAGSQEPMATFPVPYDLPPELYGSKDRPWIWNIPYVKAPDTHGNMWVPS
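Tdp1 1 nM final; 15 min RT w/ cpd; substrate 15 nM, 5 min; beads 10 ug/ml, 10 min; AlphaScreen read. Neg ctrl: no enzyme.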
IL1B secr inh – blocks inflammasome-driven IL-1 beta release. THP-1 LPS/ATP IL-1B secretion, AlphaLISA, 16 h; active compounds read low. activity change, % at 57.5 µM. 360,000 tested, 4.7% active. AID 743279; in the data active = activity change below about -50%; inconclusive = mostly about -30% to -49%; also: % is scaled to controls: 0 for no effect and ±100 for the full control effect
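THP-1 cells pretreated 1 hr with compounds (up to 57.5 uM final), then stimulated with LPS (250 ng/mL final) plus ATP (1.25 mM final); secreted IL-1B measured by AlphaLISA after 16 hr, decreased signal indicating inhibition.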
TGFb inhibitor – inhibitors of TGF-b signaling | HepG2 CAGA-GFP TGF-b/SMAD3 reporter, GFP fluorescence, 18 h; TGF-beta stimulated, 500 pg/mL final | 410,000 tested, 1.2% active | Potency, µM (highest dose often 46.1 µM), without a hit: top-dose activity, negative = inhibition, usual class: inhibitors; also: potency is read from the fitted curve at half-maximal effect; % is scaled to controls: 0 for no effect and ±100 for the full control effect; nearly all actives have a fitted effect of over 65% in size
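HEPG2 CAGA-GFP, 1000 cells/well; 2 h settle, 37 C; cpd via pin tool; TGF-b 500 pg/mL final; 18 h, 37 C; GFP imaging ex488/em500-530; %Activity normalised to -TGF-b and +DMSO controls; CRC fit, curve class.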
HepG2 tox – HepG2 cytotoxicity, counter-screen for TGF-b inhibitors. HepG2 CAGA-GFP viability, ATP luminescence, 18 h. Potency, µM (series often up to 46.1 µM), inactives show at the highest dose activity change, negative = cytotoxicity, actives largely listed as cytotoxic. 410,000 tested, 0.76% active. AID 588856; also: potency is read from the fitted curve at half-maximal effect
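CellTiter-Glo luminescence gave cytotoxicity after 18 hours at 37 degrees C. The cells were HepG2 CAGA-GFP in 1% FBS DMEM, stimulated with 500 pg/mL TGF-beta after compound addition. %Activity was normalised to no-cell wells (complete cell-killing) and DMSO (no toxicity), and curves were fitted and classified.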
DT40 TDP1 CPT – growth inhibition of DT40 Tdp1-/-;hTDP1 cells with camptothecin (screen for TDP1 inhibitors); chicken DT40 Tdp1-/-;hTDP1 cells + 20 nM CPT, ATP luminescence, 48 h; 420,000 tested, 12% active; Potency, µM (top dose mostly 46.2 µM), for the others: at the top dose activity change, negative = growth inhibition, actives largely listed as inhibitors; also: potency is read from the fitted curve at half-maximal effect; % is scaled to controls: 0 for no effect and ±100 for the full control effect; nearly all actives have a fitted effect of over 55% in size
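Cell growth measured by CellTiter-Glo luminescence after a minimum 48 h, 37 C compound exposure with 20 nM CPT in Tdp1-knockout DT40 cells stably expressing hTDP1, seeded 400/well; qHTS titration format.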
TDP1 cell noCPT – qHTS for Inhibitors of human tyrosyl-DNA phosphodiesterase 1 (TDP1): qHTS in cells in absence of CPT; 420,000 tested, 15% active; AID 686978, 2013; DT40 Tdp1-/- hTDP1 cells, no CPT, ATP luminescence, 48 h; Potency, µM (series often up to 46.2 µM), without a hit: at the highest dose activity change, negative = growth inhibition, actives largely listed as inhibitors; also: potency is read from the fitted curve at half-maximal effect; % is scaled to controls: 0 for no effect and ±100 for the full control effect; nearly all actives have a fitted effect of over 55% in size
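Luminescent ATP content (CellTiter-Glo) served as the growth readout. Knockout chicken DT40 cells expressing human TDP1 were exposed to compounds without camptothecin for a minimum 48 hr at 37 °C.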
Starred values were filed as active, the others as inactive; [ ] = dose if it differs, or a comment. Most compounds without a hit are left out; they make up all but 18% or so of the library. Unless noted, calls follow the shape of the dose curve; as a rule, active = well fitted curve in the direction sought with a large enough effect; inconclusive = small, poorly fitted or top-dose-only effect, or another doubt; inactive = no such curve, though single readings can be large; an effect the other way counts as inactive or inconclusive.

How did CC(C)(C)NC(=O)C1(C)CCC(=O)N1C1CCN(Cc2ccccc2)CC1 (centres undefined) do in these assays?
IL1B secr inh: 6.8; TGFb inhibitor: -9.4%; HepG2 tox: -58.6%; DT40 TDP1 CPT: 3.7%; TDP1 cell noCPT: -3.7%

What do the screens show for `O=[N+]([O-])c1cccc(-c2nn(-c3ccccc3)cc2CO)c1`?
IL1B secr inh: -19.6; TGFb inhibitor: inconclusive; HepG2 tox: -30.4%; DT40 TDP1 CPT: -20.0%; TDP1 cell noCPT: inconclusive

Results for CCCNS(=O)(=O)c1ccc2nc(NC(=O)c3ccc(F)cc3)sc2c1 ?
TDP1 inh: 0.0%; TGFb inhibitor: inconclusive; HepG2 tox: -37.1%; DT40 TDP1 CPT: 8.2µM*; TDP1 cell noCPT: 20.6µM*

Results for COc1cccc(CNC(=O)C2CCN(c3nnc(-n4c(C)ccc4C)s3)CC2)c1OC ?
TDP1 inh: 10.1%; HepG2 tox: -19.2%; DT40 TDP1 CPT: inconclusive; TDP1 cell noCPT: -62.7%

How did Cc1cc(C)n(CC(=O)Nc2cc(F)ccc2F)c(=O)c1C#N do in these assays?
TDP1 inh: 6.2%; TGFb inhibitor: -1.5%; HepG2 tox: -12.4%

What do the screens show for `O=C(Nc1cccc(OC(F)(F)F)c1)C1Cc2c(-c3ccccc3Oc3ccccc3)ccnc2O1` (centres undefined)?
IL1B secr inh: -10.7; TGFb inhibitor: 11.2µM*; HepG2 tox: -32.0%; DT40 TDP1 CPT: inconclusive; TDP1 cell noCPT: inconclusive

How did COC(=O)c1ccccc1NC(=O)Cn1cnc2cc(C)c(C)cc21 do in these assays?
TDP1 inh: 5.2%; IL1B secr inh: 30.2; TGFb inhibitor: -5.8%; HepG2 tox: -31.6%; DT40 TDP1 CPT: 14.6µM*; TDP1 cell noCPT: 23.1µM*

What do the screens show for `C/C=C1\NC(=O)[C@H](C)NC(=O)[C@@H](NC(=O)[C@H](Cc2ccc(O)cc2)NC(=O)[C@@H](NC(=O)/C(C)=C/C)C(C)C)[C@@H](C)OC(=O)[C@H](CCCc2ccc(O)cc2)NC(=O)[C@@H](CCC(=O)OC)NC1=O`?
IL1B secr inh: 22.9; TGFb inhibitor: -8.0%; HepG2 tox: 4.1%; DT40 TDP1 CPT: 2.1%; TDP1 cell noCPT: 6.4%

How did COc1ccc(N(CC(=O)NC2CCCCCC2)S(=O)(=O)c2ccccc2)cc1Cl do in these assays?
TDP1 inh: -0.1%; IL1B secr inh: 4.5; TGFb inhibitor: 13.7%; HepG2 tox: -7.3%; DT40 TDP1 CPT: inconclusive; TDP1 cell noCPT: inconclusive

How did CC1CCN(C(=S)NC(=O)c2ccc(C(C)(C)C)cc2)CC1 do in these assays?
TDP1 inh: 5.9%; IL1B secr inh: 0.4; TGFb inhibitor: -1.2%; HepG2 tox: -22.2%; DT40 TDP1 CPT: 23.1µM*; TDP1 cell noCPT: inconclusive

What do the screens show for `c1ccc(-c2nc3ccccn3c2NC2CCCC2)nc1`?
TDP1 inh: 6.0%; IL1B secr inh: 11.2; TGFb inhibitor: -3.5%; HepG2 tox: -2.5%; DT40 TDP1 CPT: inconclusive; TDP1 cell noCPT: 16.4µM*

What do the screens show for `O=C(CN1CCN(S(=O)(=O)c2ccc3ccccc3c2)CC1)Nc1ccc2c(c1)CCC2`?
TDP1 inh: 5.5%; IL1B secr inh: 2.5; TGFb inhibitor: inconclusive; HepG2 tox: 10.7%; DT40 TDP1 CPT: 23.1µM*; TDP1 cell noCPT: inconclusive

What do the screens show for `COC(=O)c1cc(CSc2nc3ccc(C)cc3[nH]2)oc1C`?
TDP1 inh: 4.9%; IL1B secr inh: -5.4; TGFb inhibitor: -13.9%; HepG2 tox: -3.2%; DT40 TDP1 CPT: 16.4µM*; TDP1 cell noCPT: 18.4µM*

How did CCN(c1ccc(OC)cc1)S(=O)(=O)N1CCCC(C(=O)NCc2cccc(C)c2)C1 (centres undefined) do in these assays?
IL1B secr inh: -0.3; TGFb inhibitor: -9.3%; HepG2 tox: -30.4%; DT40 TDP1 CPT: inconclusive; TDP1 cell noCPT: inconclusive
